Data on 46 compounds can be found in ChEMBL document CHEMBL3988442, “University of Dundee, Small-Polar-MMV Screening Library” (2021).

The target in assay [1] is T1, Aspartate--tRNA(Asp/Asn) ligase (Mycobacterium tuberculosis (strain ATCC 25618 / H37Rv)) (UniProt P9WFW3). Further: in the data most compounds retested in dose-response had high values.
T1 sequence (whole entry): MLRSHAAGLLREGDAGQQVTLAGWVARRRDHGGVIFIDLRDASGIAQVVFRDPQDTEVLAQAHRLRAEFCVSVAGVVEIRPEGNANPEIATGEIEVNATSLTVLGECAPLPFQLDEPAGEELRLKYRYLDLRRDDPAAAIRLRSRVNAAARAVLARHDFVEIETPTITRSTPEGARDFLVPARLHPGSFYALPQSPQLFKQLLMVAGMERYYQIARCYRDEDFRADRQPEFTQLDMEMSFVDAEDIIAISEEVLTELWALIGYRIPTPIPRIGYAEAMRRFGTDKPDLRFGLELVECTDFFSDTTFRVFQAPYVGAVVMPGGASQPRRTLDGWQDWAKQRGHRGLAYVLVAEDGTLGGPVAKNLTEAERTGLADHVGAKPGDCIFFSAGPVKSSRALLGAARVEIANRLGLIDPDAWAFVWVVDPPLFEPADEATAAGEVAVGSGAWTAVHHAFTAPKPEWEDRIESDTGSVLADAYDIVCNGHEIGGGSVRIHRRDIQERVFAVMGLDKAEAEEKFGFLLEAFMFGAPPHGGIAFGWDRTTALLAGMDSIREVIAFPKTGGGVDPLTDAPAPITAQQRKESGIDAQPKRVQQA
As to the kind of experiment: Assay for Asp RNA synthetase-1 from Mycobacterium tuberculosis. In kind it is functional. The conditions noted are these: 30 µM. Also on record: scale not given: direction of the effect not stated beside the values.

Assay [2] has as its target Shiga toxin 2 (Escherichia coli O157:H7) (UniProt P09385+P09386). The experiment in a line: E. coli 0.157:H7 Shiga Toxin SOP - stx2 screening assay. The class given is functional. Also on record: scale not given: direction of the effect not stated beside the values. The conditions noted are these: 30 µM.

On to `CN(CC1(O)CCCCC1)C1CCCN(Cc2noc(C3CC3)n2)C1` (configuration not stated), for which the figures for the Percent Effect in assay [1] and in assay [2] were -2.39% and 23.8%, respectively.
As for `COc1ccc(S(N)(=O)=O)cc1C(=O)N(C)Cc1cc(C)on1`, the results for the Percent Effect in assay [1] and in assay [2] were -2.1% and -47%, respectively.
For `COCCNc1nc(C2CCCC2)nc2c1CCNCC2`, the Percent Effect is 2.87% in assay [1] and -36.8% in assay [2].
The corresponding values for `COc1c(C2CCCN2C(=O)c2c[nH]c3ncccc23)c(C)nn1C` (configuration not stated) are -1.25% and -20.6%.
The corresponding values for `CCn1nc(C)c2nnn(CC(=O)Nc3cccc(Cl)c3)c(=O)c21` are -0.523% and -43.6%.
The corresponding values for `Cc1ccc(C(N)c2cccc(S(C)(=O)=O)c2)cc1` (configuration not stated) are -0.691% and -0.145%.
For `CC(=O)N1CCN(c2ccc3ccc(C(=O)NC4CCCC4)cn23)CC1`, the Percent Effect in assay [1] is -0.91%; in assay [2] it was -45%.
On to `O=S(=O)(C1CC1)N1CCOCC2(CCN(c3ccccn3)C2)C1` (configuration not stated), for which the Percent Effect was 8.28% in assay [1] and -47.5% in assay [2].
On to `Cc1ccc(-c2cc(CN3CCCC(Cn4cncn4)C3)on2)cc1` (configuration not stated), for which the Percent Effect in assay [1] was 2.71%; in assay [2] it was -31.3%.
Take `CCOC(=O)[C@]12CCCN(Cc3ccco3)C[C@H]1CN(CCN(C)C)C2`: the Percent Effect in assay [1] is 4.07%; in assay [2] it was -6.83%.
Turning to `CC(Cc1ccco1)NC(=O)Nc1ccc(S(C)(=O)=O)nc1` (configuration not stated), the Percent Effect in assay [1] is 1.12%; in assay [2], -17.3%.
For the compound `CN(Cc1ccsc1)C(=O)c1cccc(F)c1`, the figures for the Percent Effect in assay [1] and in assay [2] were -5.62% and -0.747%, respectively.
In the same order, the values of `CCn1ccnc1CN1CCC(N(C)Cc2ncc(C)o2)C1` (configuration not stated) are -4.45% and -39.6%.
`O=C(CCCOCc1ccccc1)N1CCCC1c1ccccn1` (configuration not stated): the Percent Effect is -1.14% in assay [1] and -0.85% in assay [2].
The corresponding values for `O=C(NCc1ccc(F)cc1)N1CCC(C2OCCO2)CC1` are 3.59% and 1.94%.
For `CCCN1CCCn2nc(CNS(=O)(=O)c3ccc(C)cc3)cc2C1`, the Percent Effect in assay [1] is -1.38%; in assay [2], 6.63%.
Take `COc1cccc(C(=O)NCC(O)c2cccs2)c1` (configuration not stated): the Percent Effect in assay [1] is -4.63%; in assay [2], 2.93%.
For `Cn1nc(C2CCCN(C(=O)CO)C2)cc1O` (configuration not stated), the Percent Effect turned out to be 3.92% in assay [1] and 10.4% in assay [2].
In the same order, the values of `Brc1cc2c(cc1CN1CCC(N3CCCCC3)CC1)OCCO2` are -2.09% and -51.2%.
With `COc1c(CNC2CCCOc3ccccc32)c(C)nn1C` (configuration not stated), the Percent Effect in assay [1] is -2.86%; in assay [2], -2.26%.
Consider `CCOCCCNC(=O)c1nn(CC)cc1Cl`, for which the Percent Effect is -5.87% in assay [1] and -47.7% in assay [2].
Regarding `O=C(C1=CCCC1)N1CCO[C@H]2[C@@H](OCC3CC3)CC[C@@H]21`, the Percent Effect is 2.53% in assay [1] and -28.7% in assay [2].
Turning to `COCCC1COC2(CCN(C(=O)c3ccco3)CC2)C1` (configuration not stated), the Percent Effect in assay [1] was -0.368%; in assay [2], -2.25%.
`Cc1ccc2c(n1)N(CCN(C)C)CCN(C(=O)c1ccc[nH]1)C2`: the Percent Effect in assay [1] was 8.78%; in assay [2], -14.6%.
On to `CNC(=O)[C@H]1CCS(=O)(=O)[C@@H]2CN(Cc3ccc(OC)cc3)C[C@H]12`, for which the Percent Effect was -0.605% in assay [1] and 3.61% in assay [2].
As for `Cn1cnc2c1CCN(CCS(=O)(=O)c1ccccc1)C2`, the Percent Effect is -1.69% in assay [1] and 0.397% in assay [2].
`O=C(NCC1CCOC1)c1csc(-c2ccco2)n1` (configuration not stated): the results for the Percent Effect in assay [1] and in assay [2] were 2.85% and -11.7%, respectively.
For `NC(=O)NCC(=O)N1C[C@H]2CC[C@@H]1CN(C1Cc3ccccc3C1)C2`, the values for the Percent Effect in assay [1] and in assay [2] were 6.33% and -7%, respectively.
As to `O=S(=O)(CCCN1CCCC1Cn1cncn1)c1ccccc1` (configuration not stated), the Percent Effect in assay [1] was -1.76%; in assay [2], -32.7%.
The corresponding values for `COCCN1C[C@H]2CC[C@@]3(N=C(C)N(CC4CC4)C3=O)[C@H]2C1` are 4.94% and -12.7%.
With `O=C(CCn1cccn1)N1CCN(CC(F)F)CC1`, the values for the Percent Effect in assay [1] and in assay [2] were 2.16% and 15.4%, respectively.
Consider `CCCn1nc(C)c(CNC(=O)C2COc3c(cccc3OC)C2)c1C` (configuration not stated), for which the results for the Percent Effect in assay [1] and in assay [2] were 0.114% and -6.29%, respectively.
In the same order, the values of `CSCc1cccc(S(=O)(=O)NCCCN2CCOCC2)c1` are 13.9% and -32.1%.
For the compound `O=C(c1cccnc1)N1CC[C@H](OCC2CC2)[C@@H]1Cc1cccnc1`, the Percent Effect in assay [1] was 3.76%; in assay [2], -13.7%.
The corresponding values for `CCOCC1CC2(CCN(C(=O)c3ccccn3)CC2)CO1` (configuration not stated) are 0.961% and 5.8%.
For `CC(C)NC(=O)c1ccc2c(c1)nc1n2CCN(c2ccccc2)C1`, the Percent Effect in assay [1] was 0.0581%; in assay [2] it was -15.6%.
Turning to `Cc1nc(CCNC(=O)C2CC(=O)N(C(C)(C)C)C2)sc1C` (configuration not stated), the Percent Effect in assay [1] is 1.05%; in assay [2], -3.12%.
For the compound `CC(C)c1nn(C)c(Cl)c1CNCc1ccc2c(c1)OCCO2`, the Percent Effect turned out to be 5.79% in assay [1] and 32.9% in assay [2].
`Cn1ncc2c1CCCC2NCc1cnc(-c2ccccc2)nc1` (configuration not stated): the figures for the Percent Effect in assay [1] and in assay [2] were 8.81% and -1.99%, respectively.
Consider `Cc1cc(C(F)(F)F)c2c(C3CCN(S(=O)(=O)N(C)C)CC3)noc2n1`, for which the Percent Effect in assay [1] was found to be 7.31%; in assay [2], 0.93%.
For `Cc1noc(NC(=O)c2ccc(OC(F)(F)F)cc2)n1`, the Percent Effect in assay [1] is 3.01%; in assay [2], 62.3%.
In the same order, the values of `Cc1ccc(NC(=O)NCCCc2n[nH]c(N)c2C#N)cc1` are 1.26% and -18.4%.
`CC(CN1CCOCC1)NC(=O)N(C)Cc1ccc(Cl)s1` (configuration not stated): the Percent Effect in assay [1] is 1.38%; in assay [2], -12.6%.
For the compound `CS(=O)(=O)N1CCOCC2(CCN(C(=O)c3cccnc3)CC2)C1`, the Percent Effect in assay [1] was -2.76%; in assay [2] it was -13.1%.
As to `Cc1nc(CN(C)C2CCN(Cc3ccc4ccccc4n3)C2)no1` (configuration not stated), the Percent Effect in assay [1] is 3.73%; in assay [2] it was -68.9%.
The corresponding values for `CN(Cc1ccco1)C(=O)C1CSCN1C(=O)c1cccnc1` (configuration not stated) are 2.02% and 13.1%.
